Results reported in the supplement of paper PMC6555819.

What was measured:
Assay in all cases: PBM binding z-score (relative to random genomic background probes); higher = stronger binding; sequences stand for … in GC…GCGATTGACAGCGTAGAATGAAGG
[1] = tested on: FXR:RXRa (NR concentration 270 nM, RXRa partner concentration 90 nM)
Outline: (§1)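 Ligand-free nuclear receptor dimers were applied to custom Agilent 4×180K protein-binding microarrays whose double-stranded probes carried direct-repeat seeds, single-nucleotide variants, half-site ablations and random human genomic background sequences in 34-nt variable regions. Incubation lasted 1 h. Binding z-scores were computed against the random background probes from regression-normalized fluorescence.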

[2] = tested on: LXRa:RXRa (NR concentration 270 nM, RXRa partner concentration 90 nM)
Outline: as §1

[3] = tested on: LXRa homodimer (NR concentration 270 nM)
Outline: as §1

[4] = tested on: LXRb:RXRa (NR concentration 270 nM, RXRa partner concentration 90 nM)
Outline: as §1

[5] = tested on: LXRb homodimer (NR concentration 270 nM)
Outline: as §1

[6] = tested on: PPARa:RXRa (NR concentration 270 nM, RXRa partner concentration 90 nM)
Outline: as §1

[7] = tested on: PPARg:RXRa (NR concentration 180 nM, RXRa partner concentration 90 nM)
Outline: as §1

[8] = tested on: PPARg:RXRa 270nM:90nM, anti-RXR (NR concentration 270 nM, RXRa partner concentration 90 nM)
Outline: as §1

[9] = tested on: PPARg:RXRa 30nM:10nM, anti-RXR (NR concentration 30 nM, RXRa partner concentration 10 nM)
Outline: as §1

[10] = tested on: PPARg:RXRa 90nM:30nM, anti-RXR (NR concentration 90 nM, RXRa partner concentration 30 nM)
Outline: as §1

| Sequence | PBM binding z-score [1] | PBM binding z-score [2] | PBM binding z-score [3] | PBM binding z-score [4] | PBM binding z-score [5] | PBM binding z-score [6] | PBM binding z-score [7] | PBM binding z-score [8] | PBM binding z-score [9] | PBM binding z-score [10] |
| --- | --- | --- | --- | --- | --- | --- | --- | --- | --- | --- |
| CCTTACGGGTCACTGACAGGATATAGCATTTGGA | 5.3 | 3.68 | 0.191 | 3.28 | -0.185 | 5.22 | 4.58 | 4.24 | 1.5 | 2.88 |
| TAGCCTAGATCATGGGCCAGTATACCACGCGAAC | -0.688 | -0.764 | -0.759 | -0.614 | -0.395 | -0.574 | 0.555 | -0.555 | -0.628 | -0.462 |
| TCTCGGAGGACACGGAGGTCAGAGCTTTCCAGAG | 1.72 | 1.54 | 0.806 | 1.13 | -1.06 | 2.22 | 0.548 | 1.54 | 1.85 | 1.75 |
| GATACAGGGACAAGGCCAGAGTACGCGTATTGAT | -0.342 | -0.63 | -0.318 | -0.797 | -0.748 | -0.534 | 0.946 | 0.318 | 0.00447 | -0.175 |
| CCGAGTAGGTTATGGGGAATTCAGGCAACGGTGA | 0.109 | 0.544 | 0.111 | 0.918 | 0.311 | 1.23 | 1.46 | 2.43 | 0.671 | 1.48 |
| CCTCGGAGGACAGAAGGACAGAGCTGTCCGCTTT | -0.348 | -0.559 | -0.63 | -0.942 | -0.907 | -0.733 | -0.176 | -0.854 | -1.07 | -0.86 |
| CCTAGCAGGCCAATCTGGGTCACTCCAGGCTTGA | 0.645 | 1.09 | -0.166 | 0.329 | -1.31 | 2.6 | 1.99 | 2.05 | -0.235 | 1.03 |
| TTACCAAGGTGAAGGTCGTTAATCCCTCTGTAGA | 1.32 | 1.12 | -0.236 | 1.22 | -0.624 | 2.49 | 2.65 | 3.89 | 1.82 | 3.43 |
| ATTATTAGTTGACTTAGGGCAACCGATACGACGC | 0.735 | 0.64 | 1.16 | 0.949 | 1.32 | 0.727 | 1.09 | 0.586 | 0.719 | 0.975 |
| GATACAGGTTCAGCTAGAGGCCAGAGTATGGAAA | 0.427 | 0.656 | -0.157 | 0.305 | -0.537 | 1.29 | 0.495 | 0.117 | -0.177 | -0.176 |
| TCTTGTAGATCAGCAGCTTAAGAAAGCTGGCCAA | -0.0933 | -0.339 | -0.557 | -0.411 | -0.692 | 0.41 | -0.825 | 0.886 | 2.45 | 1.69 |
| CCTAGTTGGTCAAGGTCAAACACGCTATAGGTAC | 5.04 | 4.62 | 3.57 | 4.52 | 1.24 | 4.81 | 3.13 | 3.93 | 1.16 | 3.04 |
| CCTAGTTGGTCAAGGTTACACACGCTATAGGTAC | 1.22 | 1.09 | 0.67 | 1.4 | 0.618 | 1.79 | 1.82 | 2.2 | 0.763 | 1.81 |
| CCTCGTTGGTCAGGAGGTCACACACCGGATATGA | 3.4 | 3.49 | 1.96 | 3.4 | 0.47 | 4.22 | 2.29 | 2.99 | 0.71 | 2.06 |
| TCTAGTTGGTCAAAGGTCGCACACTCGAAATGCG | 2.96 | 2.82 | 0.642 | 2.92 | 0.553 | 5.33 | 10.3 | 9.2 | 10.5 | 10.8 |
| ATCGAAAGGTCGTGAGGTGAGTATACAGAAAGGC | 5.57 | 4.25 | 0.175 | 3.13 | 0.435 | 4.95 | 4.06 | 4.39 | 1.92 | 3.28 |
| CCTAGCAGGCCAATCTGGGCCACTCAAGGCTTGA | -0.284 | -0.644 | -0.799 | -1.18 | -1.02 | 0.492 | -0.0153 | -0.364 | -1.32 | -1.08 |
| GCTGCTAGGTCAGGTTGGTGAGCTAACGGGTACG | 1.04 | 0.598 | -0.365 | 0.053 | -0.485 | 1.22 | 0.336 | 0.876 | -0.603 | 0.225 |
| TAGCCTAGGTCAGATCGGGCTAGTATACGCTATA | 1.81 | 1.03 | -0.52 | 0.639 | -0.577 | 1.73 | 0.628 | 0.874 | -0.237 | 0.393 |
| CGTCCAAGGTCATAGGAGGTCAGTGGAGACAGAT | 7.92 | 7.55 | 5.5 | 6.44 | 1.44 | 5.76 | 5.84 | 5.73 | 2.93 | 4.69 |
| ACAGACAGCTGAGTGAAGGTAACTCAGCTGGACG | -0.287 | -0.122 | -0.822 | -0.496 | -0.626 | -0.464 | 0.214 | -0.699 | -0.617 | -0.561 |
| ACTAGCAGGCCACGTTTGGGTCACTCAAACAAAG | 0.331 | 0.116 | -0.479 | 0.601 | -0.41 | 1.42 | 0.444 | 0.355 | -0.448 | -0.155 |
| TCTTGTAGATCAAGCAGGTTAAGAATGCCTGAGT | 0.16 | 0.304 | -0.202 | 0.114 | -0.543 | 0.658 | -0.22 | 1.1 | 2.61 | 1.83 |
| ACTAGCAGCCCAAGTTTGGGTCACTCAAACAAAG | -0.21 | -0.0985 | -0.387 | 0.667 | -0.605 | 0.976 | -0.169 | 0.0773 | -0.863 | -0.372 |
